Experimental data published in article doi:10.1101/2024.03.05.583629.

The sequences below were run against pT7_6His-AlfaTag-HOXD13 (human, UniProt P35453 263-343) (assay: PADIT-seq). Conditions: dsDNA, one strand shown.
Sequence of pT7_6His-AlfaTag-HOXD13 (P35453 263-343): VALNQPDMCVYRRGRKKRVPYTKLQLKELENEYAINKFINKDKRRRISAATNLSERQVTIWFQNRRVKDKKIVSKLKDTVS

Sequence | binding signal [log2FC]
CTCGAGGATATCAAGATCTGGCCTCGGCATGCTAAAAGGAACCTCTAGCTAGCCGACTCACTATAGGGATAATCGCCCTGAGCAAAGACC | 0.0523 ± 0.0889
CTCGAGGATATCAAGATCTGGCCTCGGCTATTTAAAAGGAACCTCTAGCTAGCCGACTCACTATAGGGATAATCGCCCTGAGCAAAGACC | 2.42 ± 0.0909
CTCGAGGATATCAAGATCTGGCCTCGGCATTTTAATGGGAACCTCTAGCTAGCCGACTCACTATAGGGATAATCGCCCTGAGCAAAGACC | 2.51 ± 0.077
CTCGAGGATATCAAGATCTGGCCTCGGCCTTTTATCTGGAACCTCTAGCTAGCCGACTCACTATAGGGATAATCGCCCTGAGCAAAGACC | 0.811 ± 0.0782
CTCGAGGATATCAAGATCTGGCCTCGGCAAAGTAAAAGGAACCTCTAGCTAGCCGACTCACTATAGGGATAATCGCCCTGAGCAAAGACC | 0.197 ± 0.0829
CTCGAGGATATCAAGATCTGGCCTCGGCCTTTTATAAGGAACCTCTAGCTAGCCGACTCACTATAGGGATAATCGCCCTGAGCAAAGACC | 3.23 ± 0.0726
CTCGAGGATATCAAGATCTGGCCTCGGCGCGGTAGCGGGAACCTCTAGCTAGCCGACTCACTATAGGGATAATCGCCCTGAGCAAAGACC | -1.07 ± 0.136
CTCGAGGATATCAAGATCTGGCCTCGGCATAATAAAAGGAACCTCTAGCTAGCCGACTCACTATAGGGATAATCGCCCTGAGCAAAGACC | 2.68 ± 0.0776
CTCGAGGATATCAAGATCTGGCCTCGGCGTTTTACAGGGAACCTCTAGCTAGCCGACTCACTATAGGGATAATCGCCCTGAGCAAAGACC | 2.89 ± 0.0835
CTCGAGGATATCAAGATCTGGCCTCGGCCTTTTAATAGGAACCTCTAGCTAGCCGACTCACTATAGGGATAATCGCCCTGAGCAAAGACC | 2.68 ± 0.0826
